This is an account of results in PubChem BioAssay (EPA / NIEHS).

Molecules are shown by their SMILES. Activity calls are given as the source filed them. Rule for the calls: active = hit-call score of the fitted dose curve at least 0.9, where 1 is the maximum; inactive = score below 0.9.

A short description of assay [1]: APR_HepG2_CellLoss_72hr: Apredica 72-hour HepG2 Assay for Cell Loss (AID 2282915). The settings on record: high-content imaging. In outline: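 HepG2 cells exposed 72 h to compound at 0.39–200 uM (10 concentrations, duplicate) in 0.5% DMSO. Fixed with 3.7% formaldehyde and Hoechst 33342-stained. Imaged at 20x; nuclear count gives cell number, fitted bidirectionally versus DMSO.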

Assay [2] can be described thus: APR_HepG2_P-H2AX_72hr: Apredica 72-hour HepG2 Assay for H2AX Phosphorylation (AID 2282916).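 Note: phospho-histone H2A.x immunostain intensity per cell marking DNA damage.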 Conditions: imaging, actives raise or lower the signal. A digest of the protocol:
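Readout: phospho-H2A.x immunofluorescence (FITC secondary) plus Hoechst nuclear stain, high-content imaging at 20x, six fields/well. HepG2, 72 hr compound exposure, 0.39–200 uM, final DMSO 0.5% v/v. Gain or loss fitted relative to DMSO baseline.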

The nature of assay [3]: APR_HepG2_MitoticArrest_72hr: Apredica 72-hour HepG2 Assay for Mitotic Arrest (AID 2282918). Conditions: high-content imaging, actives raise or lower the signal. In outline: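 Using high-content imaging of fixed HepG2 cells, phospho-histone H3 signal was measured following a 72 hr incubation with ten-point compound dilutions up to 200 uM. DMSO served as the negative control and baseline for bidirectional curve fitting.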

A short description of assay [4]: APR_HepG2_P-H2AX_24hr: Apredica 24-hour HepG2 Assay for H2AX Phosphorylation (AID 2282920). The settings on record: high-content imaging, actives raise or lower the signal. In outline: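 Human HepG2 liver cells, treated 24 hr with test chemicals (0.39–200 uM, final DMSO 0.5% v/v), are fixed and co-stained for phospho-H2A.x and c-Jun with Hoechst. Imaged intensity is fitted in both directions against DMSO controls.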

Assay [5] in a line: APR_HepG2_StressKinase_72hr: Apredica 72-hour HepG2 Assay for Stress Kinase (AID 2282921). The settings on record: HepG2 stress kinase (phospho-c-Jun) imaging, actives raise or lower the signal. In outline:
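Phospho-c-Jun immunofluorescence measured by high-content imaging at 20x, six fields per well; bidirectional curve fitting against DMSO as baseline. Dosing: 0.39–200 uM, 72 h, 0.5% DMSO final.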

A short description of assay [6]: APR_HepG2_MitoMass_72hr: Apredica 72-hour HepG2 Assay for Mitochondrial Mass (AID 2282924).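 Note: MitoTracker Red CMXRos stain intensity per cell imaged as mitochondrial mass.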 The settings on record: high-content imaging, actives raise or lower the signal. In outline:
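Read-out: MitoTracker Red fluorescence intensity from automated imaging (20x, six fields per well) in human HepG2 liver cells. Dosing ran 72 hr, 0.39–200 uM, 0.5% DMSO; bidirectional curve fitting versus DMSO baseline.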

Assay [7] in a line: ATG_CRE_CIS: Attagene CIS-FACTORIAL HepG2 Assay for human cAMP Responsive Element (CRE) binding protein 3 (AID 2282926). The settings on record: HepG2 CRE cis-reporter, Attagene multiplexed mRNA; actives raise or lower the signal. A digest of the protocol: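 Liver-derived HepG2, transfected with a CRE-containing reporter panel, exposed 24 h; transcript levels sized and quantified by capillary electrophoresis of labelled amplicons; signal changes either way referenced to vehicle.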

The nature of assay [8]: ATG_CMV_CIS: Attagene CIS-FACTORIAL HepG2 Assay for human CMV (Internal Marker) (AID 2282928).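 Note: endpoint acts as a background internal control marker rather than a target.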 The settings on record: HepG2 CMV promoter reporter, transcription factor profiling; actives raise or lower the signal. In outline:
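Bidirectional fits against DMSO are applied to reporter mRNA, read by RT-PCR with capillary electrophoresis, from HepG2 cells exposed 24 h. The endpoint serves as an internal CMV background marker within the cis-factorial reporter panel.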

Assay [9] is described as follows: ATG_DR4_LXR_CIS: Attagene CIS-FACTORIAL HepG2 Assay for human Liver X Receptor (LXR), DR4 submotif (AID 2282929). Conditions: HepG2 Attagene DR4 cis-reporter, mRNA transcription; actives raise or lower the signal. In outline: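 HepG2, transient MRTU transfection, cis-element (DR4) promoter; 24 h compound exposure; total RNA → oligo(dT) RT → PCR → 6-FAM primer extension → HpaI cut → CE. Gain/loss vs DMSO, bidirectional fit.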

The target of assay [10] is Aryl hydrocarbon receptor (Homo sapiens) (UniProt P35869). The experiment in a line: ATG_Ahr_CIS: Attagene CIS-FACTORIAL HepG2 Assay for human Aryl Hydrocarbon Receptor (Ahr) (AID 2282930). Conditions: HepG2 AhR cis-factorial reporter transcription; actives raise or lower the signal. A digest of the protocol: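 HepG2 cells transiently transfected with cis-element-driven multiplexed reporter units; endogenous AhR activity read as reporter mRNA 24 h after dosing, via RT-PCR, 6-FAM labelling, HpaI digestion and capillary electrophoresis. Bidirectional fit relative to DMSO.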
Sequence of Aryl hydrocarbon receptor (Homo sapiens) (P35869 whole entry, looked up): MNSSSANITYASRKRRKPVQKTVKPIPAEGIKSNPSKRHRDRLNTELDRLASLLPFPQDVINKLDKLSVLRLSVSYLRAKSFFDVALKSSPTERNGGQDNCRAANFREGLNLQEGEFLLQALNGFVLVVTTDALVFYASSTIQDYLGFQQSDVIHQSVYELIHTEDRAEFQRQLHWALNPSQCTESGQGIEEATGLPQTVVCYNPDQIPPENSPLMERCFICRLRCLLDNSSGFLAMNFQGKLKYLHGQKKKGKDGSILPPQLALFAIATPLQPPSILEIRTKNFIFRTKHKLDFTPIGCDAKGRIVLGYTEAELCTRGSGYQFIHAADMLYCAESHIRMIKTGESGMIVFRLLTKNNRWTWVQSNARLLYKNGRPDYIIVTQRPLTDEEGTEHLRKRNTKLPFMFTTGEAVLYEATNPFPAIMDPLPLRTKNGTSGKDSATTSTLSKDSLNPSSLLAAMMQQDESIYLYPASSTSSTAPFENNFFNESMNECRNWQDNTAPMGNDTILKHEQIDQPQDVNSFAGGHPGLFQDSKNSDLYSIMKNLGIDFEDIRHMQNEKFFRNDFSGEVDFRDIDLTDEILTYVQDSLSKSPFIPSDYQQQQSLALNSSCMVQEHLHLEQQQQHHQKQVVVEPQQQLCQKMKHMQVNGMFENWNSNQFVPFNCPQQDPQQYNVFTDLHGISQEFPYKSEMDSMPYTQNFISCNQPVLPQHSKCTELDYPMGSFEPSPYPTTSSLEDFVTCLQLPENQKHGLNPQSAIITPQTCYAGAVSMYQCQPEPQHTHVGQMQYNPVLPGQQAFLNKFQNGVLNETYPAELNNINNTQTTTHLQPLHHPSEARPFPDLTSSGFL

The nature of assay [11]: ATG_AP_1_CIS: Attagene CIS-FACTORIAL HepG2 Assay for human Activator Protein 1 (AP-1) (AID 2282931). The settings on record: HepG2 Attagene cis-factorial AP-1 reporter mRNA; actives raise or lower the signal. A digest of the protocol: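 Transient MRTU transfection of HepG2 → 24 h chemical treatment → RNA isolation, RT-PCR, 6-FAM labelling, HpaI digest → capillary electrophoresis. Fit: bidirectional, DMSO negative control.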

Assay [12] is described as follows: ATG_BRE_CIS: Attagene CIS-FACTORIAL HepG2 Assay for human Bone Morphogenetic Protein (BMP) Response Element (BRE) (AID 2282933). The settings on record: HepG2 BMP response element reporter, Attagene transcription factor profiling; actives raise or lower the signal. In outline:
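A HepG2 multiplex reporter system measured inducible reporter mRNA 24 h post-dosing. Detection: RT-PCR, 6-FAM primer extension, HpaI digestion, capillary electrophoresis. Activity fitted bidirectionally relative to DMSO.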

Assay [13] has as its target Retinoic acid receptor alpha (Homo sapiens) (UniProt P10276). Put plainly: ATG_DR5_RAR_CIS: Attagene CIS-FACTORIAL HepG2 Assay for human Retinoic Acid Receptor Alpha (RARE), DR5 submotif (AID 2282934). The settings on record: HepG2 Attagene cis-factorial RARE DR5 reporter, mRNA; actives raise or lower the signal. In outline: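 HepG2 cells transiently transfected with multiplexed reporter units; DR5 cis-element drives reporter through endogenous transcription factors. After 24 h dosing, reporter mRNA quantified by RT-PCR, fluorescent labeling, HpaI digestion and capillary electrophoresis; bidirectional fitting versus DMSO.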

A short description of assay [14]: APR_HepG2_MicrotubuleCSK_72hr: Apredica 72-hour HepG2 Assay for Microtubule CSK Stabilty (AID 2282919). Conditions: HepG2 microtubule cytoskeleton, high-content imaging, actives raise or lower the signal. A digest of the protocol:
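HepG2, 72 hr cmpd exposure, 0.39–200 uM (10 pts, duplicate), 0.5% DMSO. 3.7% formaldehyde fix, 0.5% Triton perm, anti-alpha-tubulin/Cy5 plus Hoechst. HCS fluorescence intensity; bidirectional fit vs DMSO baseline; taxol as positive control.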

Assay [15] is described as follows: APR_HepG2_StressKinase_24hr: Apredica 24-hour HepG2 Assay for Stress Kinase (AID 2282922). Conditions: HepG2 stress kinase (phospho-c-Jun) imaging, actives raise or lower the signal. A digest of the protocol:
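Read-out: phospho-c-Jun immunofluorescence (Cy3 secondary) quantified by high-content imaging at 20x, nuclei defined by Hoechst 33342. Human HepG2 liver cells dosed 24 hr, 0.39–200 uM, DMSO 0.5% v/v; gain or loss of signal fitted relative to DMSO.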

A short description of assay [16]: APR_HepG2_NuclearSize_72hr: Apredica 72-hour HepG2 Assay for Nuclear Size (AID 2282925). The settings on record: high-content imaging, actives raise or lower the signal. In outline:
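Read-out: nuclear diameter from Hoechst 33342 images (ArrayScan, 20x, six fields/well), via cell-cycle image analysis. HepG2 were dosed 0.39–200 uM for 72 hr in 0.5% DMSO. Bidirectional fit relative to DMSO.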

Assay [17] in a line: ATG_AP_2_CIS: Attagene CIS-FACTORIAL HepG2 Assay for human Activator Protein 2 (AP-2) (AID 2282932). The settings on record: HepG2 AP-2 cis-reporter, Attagene transcription factor profiling; actives raise or lower the signal. A digest of the protocol:
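Read-out: fluorescent reporter mRNA via RT-PCR and capillary electrophoresis, 24 h post-dose in transiently transfected HepG2. Endogenous factors drive cis-promoter reporters; gain or loss of signal fitted bidirectionally against DMSO.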

A short description of assay [18]: APR_HepG2_p53Act_72hr: Apredica 72-hour HepG2 Assay for p53 Activation (AID 2282923).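 Note: average cellular p53 protein immunofluorescence intensity in HepG2 cells.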 Conditions: high-content imaging, actives raise or lower the signal. A digest of the protocol:
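Readout: p53 immunofluorescence quantified by automated high-content imaging at 20x, six fields per well, nuclei located via Hoechst. Dosing ran 72 hr over ten concentrations from 0.39 to 200 uM; bidirectional curve fitting against DMSO baseline.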

Sequence of Retinoic acid receptor alpha (Homo sapiens) (P10276 whole entry, looked up): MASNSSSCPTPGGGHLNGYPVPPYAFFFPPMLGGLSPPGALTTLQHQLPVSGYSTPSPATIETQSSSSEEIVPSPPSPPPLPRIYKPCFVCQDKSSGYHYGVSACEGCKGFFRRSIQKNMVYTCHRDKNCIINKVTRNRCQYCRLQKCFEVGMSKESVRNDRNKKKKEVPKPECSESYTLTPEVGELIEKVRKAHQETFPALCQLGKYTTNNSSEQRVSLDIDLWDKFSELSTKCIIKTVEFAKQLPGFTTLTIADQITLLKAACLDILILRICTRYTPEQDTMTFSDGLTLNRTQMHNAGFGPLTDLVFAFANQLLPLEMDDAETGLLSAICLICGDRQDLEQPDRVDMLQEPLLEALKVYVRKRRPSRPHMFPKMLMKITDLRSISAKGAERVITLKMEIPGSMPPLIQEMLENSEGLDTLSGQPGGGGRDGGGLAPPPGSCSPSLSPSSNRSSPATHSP

Turning to `O=P(O)(O)CCCl`, the outcome in assay [1], in assay [2], in [3], in assay [4], in [5] and in assay [6] was inactive. The compound was called inactive in [7], in assay [8], in assay [9], in assay [10], in [11] and in assay [12]. The call in assay [13] was inactive.
One may read the AC50 as the concentration at which the activity in the assay is half-maximal. As to `COCC(=O)N(c1c(C)cccc1C)C(C)C(=O)OC` (stereo not given), the call in [1], in assay [2], in assay [3], in [14], in assay [4] and in assay [5] was inactive. The compound was classed as inactive in [15], in assay [6], in assay [7], in assay [8], in [9] and in assay [11]. Also, in [13], the call was inactive. The AC50 was 81.7 µM (active) in assay [10] and 50 µM (active) in [12].
With `CCOc1nc(F)cc2nc(S(=O)(=O)Nc3c(Cl)cccc3Cl)nn12`, the call in assay [1], in assay [2], in assay [3], in assay [14], in assay [4] and in assay [5] was inactive. Further, the outcome in assay [6], in [16], in assay [7], in assay [8], in assay [9] and in assay [10] was inactive. For the same compound, the outcome in assay [11], in [17] and in assay [12] was inactive.
Take `CCOP(=S)(OCC)Oc1nc(Cl)n(C(C)C)n1`: the call in assay [1], in [2], in assay [3], in [4], in assay [5] and in assay [15] was inactive. Moreover, the call in [18], in assay [6], in assay [7], in assay [8], in assay [10] and in [11] was inactive. Moreover, the outcome in [12] and in assay [13] was inactive. For the same compound, the AC50 in assay [9] was 6.85 µM (active).
As to `CC(C)N1C(=O)c2ccccc2NS1(=O)=O`, the compound was classed as inactive in assay [1], in assay [2], in assay [3], in assay [4], in assay [5] and in [15]. For the same compound, the compound was called inactive in assay [18], in assay [6], in [7], in assay [8], in assay [10] and in [11]. Further, the outcome in assay [17], in assay [12] and in assay [13] was inactive. Further, the AC50 in [9] was 62 µM (active).
Consider `Cn1c(-c2ccccc2)cc(-c2ccccc2)[n+]1C`, for which the outcome in assay [1], in assay [2], in [3], in assay [4], in [5] and in assay [15] was inactive. The outcome in assay [6], in assay [16], in assay [7], in assay [8], in [9] and in assay [10] was inactive. Further, the compound was classed as inactive in [11], in assay [17], in assay [12] and in assay [13].
